# Bioassay records (PubChem)
# Most compounds without a hit are left out; they make up all but 32% or so of the library.
# PostGolgi ctrl: yeast control strain growth, post-Golgi counter-screen; efflux-deficient yeast background strain, growth absorbance A615, 16 h; inhibition, % at 10 µM; 98,000 compounds, 5% hits
# CYP2C9 activ: activators of human CYP2C9; activation factor at 5 µM; recombinant CYP2C9, luciferin-H conversion, luminescence; hits give high values; factor 1 = untreated enzyme, 0 = blocked; P11712; AID 1024; 96,000 compounds, 1.4% hits;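 active = activation factor of 2 or more for CYP2C9 at a 5 µM dose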;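 also: 0 = sulfaphenazole-blocked wells and 1 = vehicle-only wells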
# CYP2C19 activ: cytochrome P450 2C19 (human) activation. activation factor at 5 µM. 96,000 tested, under 10 active. recombinant CYP2C19, luciferin-H EGE luminescence; hits give high values; 0 = fully inhibited enzyme, 1 = untreated enzyme;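 active = activation factor of at least 2 at 5 µM in the primary screen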;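 also: 0 = wells with 2.5 mM tranylcypromine and 1 = vehicle-only wells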
# Target sequence (P33261 whole entry, looked up): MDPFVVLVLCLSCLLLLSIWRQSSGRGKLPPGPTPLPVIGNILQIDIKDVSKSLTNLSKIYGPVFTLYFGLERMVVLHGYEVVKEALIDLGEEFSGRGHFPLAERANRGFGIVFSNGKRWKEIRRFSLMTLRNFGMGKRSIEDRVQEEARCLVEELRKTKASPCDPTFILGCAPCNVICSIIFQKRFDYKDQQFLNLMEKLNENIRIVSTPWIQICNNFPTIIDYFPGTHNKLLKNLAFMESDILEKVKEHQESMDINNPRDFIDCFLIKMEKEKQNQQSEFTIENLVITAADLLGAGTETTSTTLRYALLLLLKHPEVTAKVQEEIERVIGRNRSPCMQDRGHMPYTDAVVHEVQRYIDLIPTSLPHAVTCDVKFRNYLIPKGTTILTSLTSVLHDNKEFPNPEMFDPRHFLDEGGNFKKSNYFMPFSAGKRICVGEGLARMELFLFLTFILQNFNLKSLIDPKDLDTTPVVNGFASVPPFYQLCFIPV
# PostGolgi yeast: growth inhibition of a yeast mutant, post-Golgi transport screen | post-Golgi transport phenotypic cell assay | inhibition, % at 10 µM | 98,000 compounds, 0.9% hits | AID 739;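 also: yeast cells grown in 1536-well plates; yeast grown about 18 h at 30C before absorbance read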
# CYP2C19 inhib: inhibitors of human CYP2C19. P33261. CYP2C19 Supersomes, luciferin-H EGE luminescence, 30 min. inhibition, % at 5 µM. 96,000 compounds, 21% hits. AID 778;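 active = CYP2C19 inhibition above a set limit at 5 µM in the primary screen, cut at about 50% in these data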;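 also: plate controls were negative control wells for no effect and 2.5 mM tranylcypromine positive control for full effect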
# CYP2C9 inhib: blocks human cytochrome P450 2C9; P11712; CYP2C9 Supersomes, luciferin-H conversion, luminescence; inhibition, % at 5 µM; 96,000 compounds, 20% hits; AID 777;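 active = blocking of liver enzyme CYP2C9 beyond about 50% at 5 µM, limit read from the data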
# Starred values were filed as active, the others as inactive; . = not tested or not shown. Rule as the data show it, unless noted: active = inhibition above about 30%; inactive = the rest.
SMILES,PostGolgi ctrl,CYP2C9 activ,CYP2C19 activ,PostGolgi yeast,CYP2C19 inhib,CYP2C9 inhib
O=C(Nc1nc2ccccc2s1)C1CCCO1 (centres undefined),-5.3,0.8,0.6,-17.0,40.2,18.4
CC1CCN(S(=O)(=O)c2cccc(-c3csc(-c4cccnc4)n3)c2)CC1,8.9,0.2,0.1,-6.6,85.3*,79.1*
COC(=O)c1cc2c([nH]c3ccccc32)c(C)n1,0.6,1,0.4,-3.2,62.1*,-3.2
Cc1cc(N2CCOCC2)nc(SCC(=O)c2ccc(Cl)cc2)n1,4.6,0.8,0.2,-1.0,79.9*,23.1
O=C(COc1cc(Cl)ccc1Cl)Nc1nnc(CC(=O)N2CCOCC2)s1,4.5,0.8,1.1,6.1,-6.0,20.2
CCCCc1nc2ccccc2n1Cc1nnc2n1-c1ccccc1SC2,5.2,0.1,0.1,-0.6,90.8*,92.4*
O=C1C(c2ccncc2)N(CCC2=CCCCC2)C(=O)CN1C1CCCCC1 (centres undefined),-3.5,0.5,0.5,1.0,52.6*,54.5*
Cc1cc(NC(=O)CSc2nnc(-c3ccco3)o2)no1,5.6,1.1,1,1.9,-4.4,-8.2
CCCn1cc(SCC(=O)NCc2ccco2)c2ccccc21,3.9,1.8,0.5,6.4,51.5*,-79.2
O=C(Cc1ccc(Cl)cc1Cl)OCC(=O)c1ccc[nH]1,15.7,0.7,0.9,4.7,13.7,34.4
O=C(CSc1nnnn1-c1ccccc1)N1CCc2ccccc21,-2.4,1.1,1.1,9.2,-5.5,-9.4
CC(C)CCn1c(Oc2ccc(Cl)cc2)nc2c1c(=O)n(C)c(=O)n2C,21.8,0.9,0.9,3.6,11.3,6.5
O=C(c1ccc(S(=O)(=O)N2CCOCC2)cc1)N1CCN(c2ccccc2F)CC1,-1.1,1.1,1.1,25.2,-7.1,-8.9
CC(C)SCCCOc1ccc(C(C)(C)C)cc1,9.0,1,1,12.0,-4.0,2.9
Cc1nn(Cc2ccc(Cl)c(Cl)c2)c(C)c1NC(=O)c1sc2ccccc2c1Cl,15.9,0.1,0.3,-7.0,69.7*,86.7*
COc1ccc(S(=O)(=O)N2CCCC2C(=O)Nc2ccc(C)cc2)cc1 (centres undefined),3.9,0.5,0.2,-6.2,76.4*,54.1*
CC(CC(=O)Nc1ccc2c(c1)OCCO2)c1ccccc1 (centres undefined),2.8,0.6,0.5,-10.2,52.0*,41.8
CCOc1ccc(-c2nnn(CC(=O)Nc3cccc(OC)c3)n2)cc1OCC,4.3,0.8,0.5,-6.5,45.9,19.6
CCOc1ccccc1-n1nnnc1SCc1nc2ccccc2s1,16.8,1.1,0.5,1.7,48.0,-6.4
CCn1c(=O)n(CC(=O)Nc2cccc(OC)c2)c(=O)c2ccccc21,-0.2,0.6,0.7,-4.9,28.8,39.4
O=C1OCCC1Sc1nc2cc(Cl)ccc2n1Cc1ccccc1 (centres undefined),20.3,0.5,0.4,2.8,59.4*,48.1
CC(C)C(=O)NCCc1nc2ccccc2n1CCCOc1ccc(Cl)cc1,23.5,0.2,0.2,1.6,77.2*,77.1*
CCn1c(SCC(=O)c2ccc3ccccc3c2)nnc1-c1ccco1,24.2,0.6,0.8,12.2,18.8,40.4
CCCn1nnnc1SCC(=O)N1CCCc2ccccc21,1.8,0.8,0.2,-2.5,82.6*,19.1
CSc1nn(CCc2ccncc2)c(=S)s1,-3.6,0.4,0,-2.9,97.1*,64.9*
SMILES,PostGolgi ctrl,CYP2C9 activ,CYP2C19 activ,PostGolgi yeast,CYP2C19 inhib,CYP2C9 inhib
CCOC(=O)c1c(C)n(CC(O)c2ccccc2)c2ccc(O)cc12 (centres undefined),2.2,0.4,0.4,8.5,63.8*,59.7*
Cc1ccc2cc(CN(CCCO)S(=O)(=O)c3cccc4nsnc34)c(=O)[nH]c2c1C,3.9,0,0.6,-2.0,42.0,100.4*
COc1ccc(C2C(C#N)=C(C)NC3=C2C(=O)CC(C)(C)C3)cc1 (centres undefined),2.4,0.3,0.6,-8.2,36.3,65.6*
COc1cccc(/C=N/NC(=O)c2cc(C34CC5CC(CC(C5)C3)C4)[nH]n2)c1,66.1*,0.5,0.6,-2.6,42.6,49.4
COc1ccc(OC)c(S(=O)(=O)N2c3ccccc3CC2C)c1 (centres undefined),8.8,0.2,0.3,-3.6,75.0*,79.4*
O=c1oc2ccccc2cc1-c1cn2cccnc2n1,-1.8,0.8,0.4,8.8,57.4*,24.9
COc1cc(/C=N/n2cnnc2)ccc1OCc1ccccc1,-14.5,0.3,0.3,16.3,69.8*,67.7*
C#CCN(C#N)c1nc(NCC)nc(NC(C)C)n1,1.5,0.7,0.8,-7.7,15.1,34.4
COc1ccc(N2CCC(CNC(=O)Nc3ccc(OC)cc3OC)C2)cc1 (centres undefined),-9.5,0.6,0.4,-8.1,61.7*,35.8
c1n[nH]c(NC2=NCCC2)n1,2.6,0.8,0.9,5.4,5.8,17.9
Cc1ccc(C2=CC(c3ccc(N(C)C)cc3)n3nnnc3N2)cc1 (centres undefined),-2.3,0.3,0.2,5.7,78.1*,65.0*
COc1ccc(NC(=O)c2sccc2SCc2cccc(C(F)(F)F)c2)cc1,17.2,0.3,0.5,-3.9,50.5*,68.8*
COc1ccc(CNc2ccc3c(c2)nc(C)n3C)cc1,2.2,1,0.4,3.6,57.9*,3.3
CCCCCC(=O)Nc1ccc(S(=O)(=O)Nc2nccnc2OC)cc1,-2.2,1.1,1.1,-1.1,-8.5,-6.3
COc1ccc(Oc2nnc(-c3ccccc3)cc2C#N)cc1,-2.2,1.1,1.2,11.2,-15.9,-10.6
COc1cccc(-c2nnn(CC(=O)Nc3ccc(C)cc3C)n2)c1OC,-10.0,0.8,0.9,-6.0,11.2,18.7
CCn1c(SCc2nc3ccccc3s2)nnc1-c1cccs1,16.3,0.5,0,-5.8,98.5*,54.1*
O=S(=O)(c1cccc(-c2csc(-c3cccnc3)n2)c1)N1CCCCC1,32.1*,0.1,0.1,-1.8,94.0*,93.7*
CCOC(=O)c1nnn(CC(=O)Nc2cccc(OC)c2)c1C(=O)OCC,-2.9,0.4,0.5,-3.2,49.6,58.7*
O=C(c1cc(N2CCCCC2)nc2ccccc12)N1CCOCC1,0.3,0.9,1,3.5,-0.4,9.1
COc1ccc(OC)c(C2=NOC(C(=O)NCC3CCCO3)C2)c1 (centres undefined),10.6,2.3*,0.7,-9.8,34.4,-132.9
Clc1ccccc1-c1nnc2sc(C3COc4ccccc4O3)nn12 (centres undefined),29.5,0.1,0.1,-0.8,86.1*,87.2*
CCOC(=O)C1=C(C)Nc2nc(=S)[nH]n2C1c1ccc(Cl)cc1 (centres undefined),30.9*,0.7,0.6,4.2,37.3,28.3
CC1=C(C)CC(C(=O)NNC(=O)c2ccccc2)C(C(=O)O)C1 (centres undefined),12.8,1,1.1,-6.7,-12.8,-0.9
COc1cc(C(=O)NNC(=O)NC2CCCCC2)cc(OC)c1OC,-6.7,1,0.9,21.0,12.6,-1.9
C=CCn1c(SC2CCOC2=O)nc2sc(CC)cc2c1=O (centres undefined),9.2,0.7,1,0.8,2.5,31.3
Cc1c(Cl)cccc1N1CC(C(=O)Nc2nccs2)CC1=O (centres undefined),17.1,1.1,0.6,-5.7,38.4,-13.8
